Laboratory results from PubChem BioAssay (NCATS).
Records with an inconclusive call do not appear. Where a call stands in place of a potency, no number is given. Unmarked numbers belong to inactive results. Active and inactive are the calls of the source. Calls come from the whole dose curve; as a rule, active = well fitted inhibition curve with a large enough effect; inconclusive = small, poorly fitted or top-dose-only effect; inactive = flat fitted curve, though single readings scatter.

Columns and labels:
PC26 = experiment: qHTS profiling for inhibitors of Plasmodium falciparum proliferation (AID 504749); conditions: P. falciparum in erythrocytes, SYBR Green DNA, 72 h; series mostly up to 28.7 µM
Outline: (§1)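 Fluorescence of SYBR Green-bound parasite DNA, read at 485/535 nm, served as the growth measure. Infected erythrocytes were cultured with compound 72 h; artemisinin (0.29 uM) and DMSO wells defined the normalization range.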

PC49 = experiment: as above; conditions: P. falciparum in erythrocytes, SYBR Green DNA, 72 h; series mostly up to 28.7 µM
Outline: as §1

SC27B = experiment: as above; conditions: P. falciparum in erythrocytes, SYBR Green DNA, 72 h; series mostly up to 28.7 µM
Outline: as §1

TAB109 = experiment: as above; conditions: P. falciparum in erythrocytes, SYBR Green DNA, 72 h; series mostly up to 28.7 µM
Outline: as §1

TAB113 = experiment: as above; conditions: P. falciparum in erythrocytes, SYBR Green DNA, 72 h; series mostly up to 28.7 µM
Outline: as §1

TAB165 = experiment: as above; conditions: P. falciparum in erythrocytes, SYBR Green DNA, 72 h; series mostly up to 28.7 µM
Outline: as §1

W2 = experiment: as above; conditions: P. falciparum in erythrocytes, SYBR Green DNA, 72 h; series mostly up to 28.7 µM
Outline: as §1

CRL-7250 = normal cell line; experiment: Cytotoxic Profiling of Annotated Libraries Using Quantitative High-Throughput Screening (AID 1296008); conditions: Five cell lines viability, CellTiter-Glo ATP luminescence, 48-72 h; max response: stronger effect = lower value
Outline: (§2)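 Compounds were pin-transferred onto cells and incubated 48 or 72 hr at 37 degree Celsius, 95% humidity. CellTiter-Glo was added, plates sat 10 min at room temperature, then ATP-coupled luminescence was imaged as the viability read-out.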

HEK293 = experiment: as above; conditions: Five cell lines viability, CellTiter-Glo ATP luminescence, 48-72 h; max response: stronger effect = lower value
Outline: as §2

HaCat = experiment: as above; conditions: Five cell lines viability, CellTiter-Glo ATP luminescence, 48-72 h; max response: stronger effect = lower value
Outline: as §2
Note: nearly all actives have a fitted effect of over 60% in size.
Potency is the fitted concentration of half-maximal effect.

| Structure (SMILES) | Potency (PC26) | Potency (PC49) | Potency (SC27B) | Potency (TAB109) | Potency (TAB113) | Potency (TAB165) | Potency (W2) | outcome (CRL-7250) | max response (HEK293) | max response (HaCat) | outcome (HaCat) | max response (CRL-7250) | Potency (HEK293) | outcome (HEK293) |
| --- | --- | --- | --- | --- | --- | --- | --- | --- | --- | --- | --- | --- | --- | --- |
| Cc1cccc(C)c1NC(=O)c1ccccc1C(=O)O | inactive | inactive | inactive | inactive | inactive | inactive | inactive | inactive | 0.24% | 1.31% | – | – | – | – |
| Cc1c[nH]c2ccccc12 | inactive | inactive | inactive | inactive | inactive | inactive | inactive | inactive | 2.22% | – | inactive | – | – | – |
| C/C=C/C=N/NC(=O)c1ccncc1 | inactive | inactive | inactive | inactive | inactive | inactive | inactive | – | -6.37% | 0.247% | – | -0.246% | – | – |
| CC(=O)Nc1ccc(S(=O)(=O)Nc2ccc([N+](=O)[O-])cc2)cc1 | inactive | inactive | inactive | inactive | inactive | inactive | inactive | – | -4.06% | – | inactive | -4.42% | – | – |
| O=C(O)CCC(=O)Nc1ccc(S(=O)(=O)Nc2nccs2)cc1 | inactive | inactive | inactive | inactive | inactive | inactive | inactive | – | -13.9% | -28.4% | – | -7.17% | – | – |
| O=C(Nc1ccc([N+](=O)[O-])cc1)Nc1ccc([N+](=O)[O-])cc1 | inactive | inactive | inactive | inactive | inactive | inactive | 2.39 µM (active) | – | – | – | inactive | -8.01% | 8.41 µM (active) | – |
| COP(=O)(OC)OC(c1ccc(Cl)cc1)P(=O)(OC)OC (stereo not given) | inactive | inactive | inactive | inactive | inactive | inactive | inactive | – | -64.4% | -2.94% | – | -8.32% | – | – |
| FC1(F)C(F)(F)C(F)(F)C2(F)C(F)(F)C(F)(F)C(F)(F)C(F)(F)C2(F)C1(F)F (stereo not given) | inactive | inactive | inactive | inactive | inactive | inactive | inactive | – | 3.06% | 0.333% | – | 4.26% | – | – |
| CCc1oc2ccccc2c1C(=O)c1cc(I)c(O)c(I)c1 | inactive | inactive | inactive | inactive | inactive | inactive | inactive | – | -23.3% | -7.93% | – | -2.92% | – | – |
| CCCCN=C(N)N=C(N)N | inactive | inactive | inactive | inactive | inactive | inactive | inactive | – | – | 2.62% | – | 1.78% | – | inactive |
| CCCCCCCCCCCCSCCOCCO | inactive | inactive | inactive | inactive | inactive | inactive | inactive | – | -0.323% | 0.693% | – | 2.82% | – | – |
| O=C(NCCc1c[nH]c2ccccc12)c1cccnc1 | inactive | inactive | inactive | inactive | inactive | inactive | inactive | – | -10.1% | -2.67% | – | 2.2% | – | – |
| CCCCCCCCCCCCCC(=O)OC(C)C | inactive | inactive | inactive | inactive | inactive | inactive | inactive | – | -0.105% | -4.71% | – | -4.95% | – | – |
| Cc1nc(-c2ccc(Cl)cc2)oc1COC(C)(C)C(=O)O | inactive | inactive | inactive | inactive | inactive | inactive | inactive | inactive | 4.06% | 3.89% | – | – | – | – |
| Cc1c(-c2ccccc2)oc2c(C(=O)OCCN3CCCCC3)cccc2c1=O | inactive | inactive | inactive | inactive | inactive | inactive | inactive | – | -20.2% | 3.56% | – | -1.78% | – | – |
| N#CCC(=O)NN | inactive | inactive | inactive | inactive | inactive | inactive | inactive | inactive | 3.14% | – | inactive | – | – | – |
| O=C(O)C(Cc1cc(I)c(O)c(I)c1)c1ccccc1 (stereo not given) | inactive | inactive | inactive | inactive | inactive | inactive | inactive | – | 1.09% | -3.38% | – | -5.72% | – | – |
